What was measured:
[1] = target: T1, Aspartate--tRNA(Asp/Asn) ligase (Mycobacterium tuberculosis (strain ATCC 25618 / H37Rv)) (UniProt P9WFW3); experiment: Assay for Asp RNA synthetase-1 from Mycobacterium tuberculosis; format: functional; parameters: scale not given: direction of the effect not stated beside the values; settings: 30 µM; further: in the data most compounds retested in dose-response had high values
T1 sequence (whole entry): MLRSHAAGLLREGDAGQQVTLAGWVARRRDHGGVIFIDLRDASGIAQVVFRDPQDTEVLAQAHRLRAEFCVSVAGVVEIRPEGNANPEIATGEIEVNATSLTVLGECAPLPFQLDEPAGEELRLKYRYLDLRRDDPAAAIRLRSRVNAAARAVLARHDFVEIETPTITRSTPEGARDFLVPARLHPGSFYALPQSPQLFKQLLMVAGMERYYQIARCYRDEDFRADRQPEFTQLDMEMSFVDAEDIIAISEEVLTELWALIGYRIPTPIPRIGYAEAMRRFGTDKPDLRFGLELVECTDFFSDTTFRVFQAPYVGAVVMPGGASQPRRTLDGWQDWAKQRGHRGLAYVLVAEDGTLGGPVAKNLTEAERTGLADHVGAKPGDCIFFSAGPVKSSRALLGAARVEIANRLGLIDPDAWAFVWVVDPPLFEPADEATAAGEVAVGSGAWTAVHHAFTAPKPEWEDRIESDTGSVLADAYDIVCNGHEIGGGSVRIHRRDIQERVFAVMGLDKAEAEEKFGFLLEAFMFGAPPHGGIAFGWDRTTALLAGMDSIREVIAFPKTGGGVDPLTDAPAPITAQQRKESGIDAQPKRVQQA

[2] = target: Shiga toxin 2 (Escherichia coli O157:H7) (UniProt P09385+P09386); experiment: E. coli 0.157:H7 Shiga Toxin SOP - stx2 screening assay; format: functional; parameters: scale not given: direction of the effect not stated beside the values; settings: 30 µM

Compound | Percent Effect [1] [%] | Percent Effect [2] [%]
COc1ccc(C(=O)N2C[C@@H](CN3CCOCC3)[C@@H](CO)C2)c(C)c1 | -0.54 | 2.18
CCCn1[nH]cc/c1=N\C(=O)CN1CCOC(Cn2cc(C)cn2)C1 (configuration not stated) | -3.84 | 8.34
CNS(=O)(=O)c1cccc(CNc2cc(C(F)(F)F)ccn2)c1 | -2.24 | 27.2
CCc1c(C(=O)N2CCN(CC(N)=O)CC2)cnn1C(C)(C)C | -2.87 | 2.77
CC(C)C(C(=O)N1CCC(N(C)c2cccnn2)CC1)n1cncn1 (configuration not stated) | -3.21 | 11.4
CC(C)(C)C(O)CN1CCN(C(=O)c2cccc3[nH]ncc23)CC1 (configuration not stated) | -5.46 | -5.59
COc1cccc(N2CCN(Cc3ncc[nH]3)CC2=O)c1 | 0.446 | -4.16
CS(=O)(=O)NCC1CCCN(C(=O)Nc2ccccc2Cl)C1 (configuration not stated) | -5.99 | 10.6
COc1ccc(CNCc2ccc(N3CCCCC3)nc2)cc1OC | 1.06 | -82.1
FC(F)(F)c1cccc(C2(CNCc3ccncc3)CCOCC2)c1 | 2.66 | -27.1
CC1=Nc2c(c(=O)[nH]n2C(C)C)C(c2ccc(F)c(F)c2)S1 (configuration not stated) | 1.86 | 22.2
CCCNC(=O)Cn1nc(C(C)C)c2cnn(C(C)(C)C)c2c1=O | -6.33 | 8.81
CC(C)n1ncc2c1NC(=O)CC21C(=O)Nc2c(Cl)cccc21 (configuration not stated) | 4.56 | -7.34
CN(Cc1ccsc1)C(=O)Nc1cccnc1N1CCCC1 | 1.88 | -69.4
O=C(NCCc1cccc(F)c1)NCC(O)c1cccc(F)c1 (configuration not stated) | -1.7 | 32.2
CCCc1nnsc1C(=O)NCC1CCN(S(C)(=O)=O)CC1 | -7.1 | -1.41
Cc1ccc(CN2CCc3ncnc(-c4ccc(F)cc4)c3CC2)o1 | 5.12 | -19.5
O=C(CCNC(=O)C1CCCC1)NCc1ccccc1Cn1cncn1 | 2.64 | 29.7
COc1ccc(CN2C[C@H]3CN(c4ccsc4)C(=O)[C@H]3C2)cc1 | 4.05 | -26.4
Cc1ccoc1C(=O)NCC(Cc1ccc(F)cc1)C(N)=O (configuration not stated) | -2.1 | 9.66
O=C(CN1CCC(N2CCNC2=O)CC1)NCC(F)(F)F | -5.14 | -3.06
Cc1nc(C)n(CC2CCCN(CCOc3cccc(C#N)c3)C2)n1 (configuration not stated) | 2 | 12.2
O=C(NCCO)Nc1cccc(Cl)c1SC(F)F | 0.334 | -19.7

Compound | Percent Effect [1] [%] | Percent Effect [2] [%]
CC(C)Cc1noc(CN2CCN(c3nccs3)CC2)n1 | -4.73 | 11.6
Cc1nn(C)cc1CN(C)Cc1cc2c(cc1OC(F)F)OCO2 | 3.57 | -11.3
Cc1nn(C)c2c(=O)n(CC(=O)Nc3cc(Cl)cc(Cl)c3)nnc12 | -7.23 | -36.8
CNCC(=O)N1CCC(c2ccnc(Nc3ccc(C)cn3)n2)C1 (configuration not stated) | 2.93 | -58.2
Cc1nccn1C1CCCN(C(=O)c2ccc(N(C)C)nc2)C1 (configuration not stated) | -1.91 | 26
Fc1ccc(CN2CCO[C@H]3[C@H](OCC4CC4)CC[C@@H]32)cc1 | -1.08 | 3.83
Cc1ccc(C(=O)N2CCN(C(=O)Nc3ccccn3)CC2)o1 | 4.09 | 10.3
CCC(C)NC(=O)Cc1c(C)nc2c(c1C)c(=O)[nH]n2C (configuration not stated) | 5.44 | -28.6
Cc1nn(C(C)C)c(C)c1NC(=O)c1ccccc1 | 1.73 | -4.81
COc1ccnc(N2CCN(C(=O)c3csc(C4CC4)n3)CC2)n1 | -0.494 | -2.7
CCOCC(=O)N1C[C@@H]2COC[C@H](c3nc(C)no3)[C@@H]2C1 | 2.15 | -13.8
CCc1nc(N)sc1C(=O)N1CCCC(CCc2ccccc2C)C1 (configuration not stated) | 6.53 | -7.07
O=C(NCCNCC1CNc2ccnn2C1)c1ccc(F)cc1 (configuration not stated) | -3.94 | -25.2
CCc1nc(CN2CCCN(C(=O)C(C)n3cncn3)CC2)cs1 (configuration not stated) | -3.06 | 9.04
CSCC(=O)N1CCCN(c2ccccc2C)CC1 | 0.55 | -18.5
COc1ncccc1NC(=O)C1CC(=O)N(Cc2ccccn2)C1 (configuration not stated) | 1.2 | -0.103
Cc1noc2ncc(C(=O)NCC3CCN(C(C)C)C3)cc12 (configuration not stated) | 1.08 | 17.2
COCC1CN(C(=O)c2ccoc2C)Cc2nccn2C1 (configuration not stated) | 4.54 | -11.3
CC(C)C(=O)N1CCN(Cc2cc(-c3ccncc3)nn2C)CC1 | 0.491 | -50.3
COc1cc(CC(O)CO)c(OC)c2c1OCO2 (configuration not stated) | -3.19 | -10.5
COc1cc(CNC2CCCc3c2cnn3C)cc(OC)c1 (configuration not stated) | -0.657 | 18.7
CCn1c(CN2CCC(O)(C(=O)OC)CC2)nc2c(F)cccc21 | -3.57 | -24.9
Cc1cccc(CN(Cc2ccc(C)o2)C2CC(C)(C)NC(C)(C)C2)n1 | -1.8 | 3.65
